These results are taken from PubChem BioAssay (EPA / NIEHS).

Calls of active or inactive are those of the source. Rule for the calls: active = hit-call score of the fitted dose curve at least 0.9, where 1 is the maximum; inactive = score below 0.9.

As usually defined, the AC50 is the concentration giving half of the maximal activity seen.

Assay [1] in a line: ATG_E_Box_CIS: Attagene CIS-FACTORIAL HepG2 Assay for human Enhancer Box (E-box) (AID 2282936). The settings on record: HepG2 E-box cis-reporter transcription, actives raise or lower the signal. In a few lines: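 First, HepG2 cells receive multiple cis-regulated reporter constructs by transient transfection. Next, chemicals are applied for 24 h. Finally, reporter mRNA is quantified via RT-PCR and capillary electrophoresis, with DMSO as baseline.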

Assay [2] can be described thus: ATG_M_61_CIS: Attagene CIS-FACTORIAL HepG2 Assay for M61 Transcription Factor (Internal Marker) (AID 2282937). The settings on record: HepG2 Attagene CIS-FACTORIAL M61 internal marker reporter; actives raise or lower the signal. In a few lines:
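HepG2 cells transiently transfected with multiplexed cis-promoter reporter units reporting endogenous transcription factor activity, measured 24 h after dosing. Reporter mRNA quantified by RT-PCR and capillary electrophoresis; bidirectional fit against DMSO baseline.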

Assay [3] is described as follows: ATG_EGR_CIS: Attagene CIS-FACTORIAL HepG2 Assay for human Early Growth Response 1 (EGR1) (AID 2282938). To be noted: HepG2 Attagene CIS-FACTORIAL EGR reporter mRNA; actives raise or lower the signal. In a few lines: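 HepG2 cells transiently transfected with cis-element-driven multiplexed reporter units, dosed for 24 h. EGR1-element reporter mRNA quantified by RT-PCR, 6-FAM labelling, HpaI digestion and capillary electrophoresis; bidirectional fit versus DMSO.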

The nature of assay [4]: ATG_M_19_CIS: Attagene CIS-FACTORIAL HepG2 Assay for M19 Transcription Factor (Internal Marker) (AID 2282939). The settings on record: HepG2 Attagene CIS-FACTORIAL M19 internal marker reporter; actives raise or lower the signal. In a few lines:
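Chemical-treated HepG2 (24 h) with MRTU constructs; reporter transcripts detected by fluorescent RT-PCR fragment analysis on capillary electrophoresis. Internal background marker, DMSO as baseline.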

Assay [5] is described as follows: ATG_Ets_CIS: Attagene CIS-FACTORIAL HepG2 Assay for human Erythroblast Transformation Specific (ETS) (AID 2282941). To be noted: HepG2 ETS cis-reporter transcription, actives raise or lower the signal. In a few lines:
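Steps: transfect HepG2 with multiple reporter units; treat compound 24 h; isolate RNA, DNase-treat, reverse-transcribe; PCR-amplify, label with 6-FAM, digest with HpaI; separate by capillary electrophoresis. Activity fitted both directions versus DMSO.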

For assay [6], the target named is Hepatocyte nuclear factor 3-beta (Homo sapiens) (UniProt Q9Y261). Kind of assay: ATG_FoxA2_CIS: Attagene CIS-FACTORIAL HepG2 Assay for human Forkhead box A2 (FOXA2) (AID 2282942). To be noted: HepG2 cis-reporter transcription factor activity, 24 h; actives raise or lower the signal. In a few lines: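 HepG2 transiently transfected with a multiplexed cis-promoter reporter library read endogenous FOXA2 activity. After 24 h compound exposure, reporter mRNA was quantified by RT-PCR, HpaI digestion and capillary electrophoresis. Bidirectional fit against DMSO.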
Chain of Hepatocyte nuclear factor 3-beta (Homo sapiens) (Q9Y261 whole entry, looked up): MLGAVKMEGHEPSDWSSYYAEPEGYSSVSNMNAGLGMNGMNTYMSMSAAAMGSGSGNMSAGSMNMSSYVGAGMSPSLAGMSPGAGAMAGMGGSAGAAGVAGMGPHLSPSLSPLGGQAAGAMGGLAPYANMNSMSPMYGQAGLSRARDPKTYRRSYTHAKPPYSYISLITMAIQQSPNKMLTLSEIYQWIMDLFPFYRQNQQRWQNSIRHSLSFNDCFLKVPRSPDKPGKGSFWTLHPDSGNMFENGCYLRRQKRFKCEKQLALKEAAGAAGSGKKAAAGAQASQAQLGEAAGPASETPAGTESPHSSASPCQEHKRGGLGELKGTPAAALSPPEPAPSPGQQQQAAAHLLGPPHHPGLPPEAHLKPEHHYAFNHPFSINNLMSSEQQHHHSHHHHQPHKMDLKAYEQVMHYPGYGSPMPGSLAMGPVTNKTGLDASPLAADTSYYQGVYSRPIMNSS

The nature of assay [7]: ATG_FoxO_CIS: Attagene CIS-FACTORIAL HepG2 Assay for human Forkhead box O (FoxO) (AID 2282943). To be noted: HepG2 Attagene cis-reporter, FoxO element, mRNA; actives raise or lower the signal. In a few lines: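 Transfected HepG2 reporter cells exposed to test chemical for 24 h; reporter RNA measured by reverse transcription, PCR and fluorescent capillary electrophoresis; curves fitted for increases and decreases against DMSO.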

A short description of assay [8]: ATG_GATA_CIS: Attagene CIS-FACTORIAL HepG2 Assay for human GATA Binding Protein (AID 2282944). The settings on record: HepG2 GATA cis-element reporter, Attagene multiplex mRNA; actives raise or lower the signal. In a few lines: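 Transfected cis-reporter HepG2 cells were treated with chemicals for 24 hours. Total RNA was then converted to cDNA, amplified with reporter-specific primers and analysed by fluorescent capillary electrophoresis, using DMSO-treated wells as baseline.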

The nature of assay [9]: ATG_GLI_CIS: Attagene CIS-FACTORIAL HepG2 Assay for human Zinc Finger Protein GLI1 (AID 2282945). To be noted: HepG2, Attagene cis-factorial reporter mRNA, GLI element; actives raise or lower the signal. In a few lines: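 Transiently transfected HepG2 cells report endogenous transcription factor activity via cis-element-driven reporter units. After 24 h compound exposure, reporter mRNA was measured by RT-PCR with capillary electrophoresis; bidirectional fitting against DMSO baseline.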

Assay [10] can be described thus: ATG_ERE_CIS: Attagene CIS-FACTORIAL HepG2 Assay for Estrogen Response Element (ERE) (AID 2282940). To be noted: HepG2 ERE cis-reporter, Attagene RNA transcript; actives raise or lower the signal. In a few lines: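 Human liver cells (HepG2) bearing transiently transfected, promoter-regulated reporter units were exposed 24 h. Reporter mRNA induction was detected by capillary electrophoresis of labelled RT-PCR products and fitted bidirectionally to DMSO.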

Regarding `O=C1CCCCCCCCCCOCCCCO1`, the outcome in [1], in assay [2], in [3], in [4], in [5] and in assay [6] was inactive. The compound was classed as inactive in assay [7], in assay [8] and in assay [9].
As for `CC1(C)[C@H]2CC[C@]1(C)[C@H](O)C2`, the outcome in assay [1], in assay [2], in assay [3], in assay [4], in assay [5] and in assay [6] was inactive. Also, the compound was called inactive in assay [7], in [8] and in [9].
With `CCC(=O)OCCC(C)CCC=C(C)C` (configuration not stated), the result in assay [1], in assay [2], in assay [3], in assay [4], in assay [5] and in [6] was inactive. Also, the compound was classed as inactive in assay [7], in assay [8] and in [9].
Turning to `CSc1nc(NC2CC2)nc(NC(C)(C)C)n1`, the result in assay [1], in [2], in [3], in [4], in assay [5] and in assay [6] was inactive. For the same compound, the compound was classed as inactive in assay [7], in assay [8] and in assay [9].
Take `COC(C)CCO` (configuration not stated): the outcome in [1], in assay [2], in assay [3], in [4], in assay [5] and in assay [6] was inactive. Also, the compound was classed as inactive in assay [7], in assay [8] and in assay [9].
`O=c1[nH]c(=O)n([C@H]2CCCO2)cc1F`: the outcome in assay [1], in [2], in assay [3], in [4], in [5] and in assay [6] was inactive. Besides, the call in assay [7], in assay [8] and in assay [9] was inactive.
For `Fc1c(F)c(F)c(Br)c(F)c1F`, the result in assay [1], in [2], in [3], in assay [4], in assay [5] and in assay [6] was inactive. Moreover, the compound was called inactive in assay [7], in assay [8] and in [9].
`CC(=O)Nc1ccccc1O`: the result in assay [1], in [2], in [3], in [4], in assay [5] and in assay [6] was inactive. Also, the call in [7], in assay [8] and in [9] was inactive.
Consider `Cc1ccc(O)c(C(C)(C)C)c1`, for which the result in assay [1], in assay [2], in [3], in [5], in assay [6] and in [7] was inactive. The result in assay [8] was inactive. Further, the AC50 in assay [4] is 148 µM (active); in assay [9], 173 µM (active).
Turning to `COc1cc2ncnc(Nc3cccc(Cl)c3)c2cc1OC`, the result in [1], in [2], in assay [4], in [10], in assay [5] and in assay [8] was inactive. For the same compound, in assay [9], the compound was classed as inactive. In addition, the AC50 in assay [3] was 19.5 µM (active).
Take `COCCOCCOCCOCCOCCO`: the outcome in assay [1], in [2], in assay [3], in [4], in assay [5] and in assay [6] was inactive. For the same compound, the compound was classed as inactive in assay [7], in assay [8] and in assay [9].
For `C=C(C)[C@@H]1CC[C@@H](C)C[C@@H]1O`, the outcome in assay [1], in assay [2], in assay [3], in assay [4], in assay [5] and in assay [6] was inactive. Also, the compound was called inactive in assay [7], in [8] and in assay [9].
As to `CC(C)=CCC[C@H](C)CC=O`, the result in assay [1], in assay [2], in assay [3], in [4], in assay [5] and in [6] was inactive. Moreover, the compound was called inactive in [7], in [8] and in assay [9].
Consider `COc1c(Cl)c(Cl)c(Cl)c(Cl)c1Cl`, for which the result in assay [1], in assay [2], in assay [3], in [4], in assay [5] and in assay [6] was inactive. In addition, the call in [7], in [8] and in assay [9] was inactive.
`CCC(=O)/C=C/C1C(C)=CCCC1(C)C` (configuration not stated): the outcome in assay [1], in assay [2], in assay [3], in [4], in assay [5] and in assay [6] was inactive. Also, the result in [7], in assay [8] and in assay [9] was inactive.
As to `CCCOCC(C)O` (configuration not stated), the result in assay [1], in assay [2], in [3], in [4], in assay [5] and in assay [6] was inactive. Further, the outcome in assay [7], in assay [8] and in assay [9] was inactive.
As to `O=C(O)c1ccc(C(=O)O)cc1`, the result in assay [1], in [2], in assay [3], in assay [4], in [5] and in assay [6] was inactive. The outcome in assay [7], in assay [8] and in assay [9] was inactive.
For the compound `CC(C)(C)c1cc(CCC(=O)NN)cc(C(C)(C)C)c1O`, the outcome in assay [1], in [2], in assay [3], in [4], in [5] and in assay [6] was inactive. In addition, the compound was called inactive in assay [7], in assay [8] and in assay [9].
As for `O=S(=O)(O)NC1CCCCC1`, the result in [1], in [2], in assay [3], in assay [4], in [5] and in assay [6] was inactive. The compound was called inactive in assay [7], in assay [8] and in assay [9].
Consider `CO[Si](CCCn1c(=O)n(CCC[Si](OC)(OC)OC)c(=O)n(CCC[Si](OC)(OC)OC)c1=O)(OC)OC`, for which the outcome in assay [1], in assay [2], in assay [3], in [4], in assay [5] and in assay [6] was inactive. Further, the compound was classed as inactive in assay [7], in assay [8] and in assay [9].
For the compound `CC(C)=CCCC(C)=CCCC(C)=CCO`, the result in assay [1], in assay [2], in assay [3], in [4], in assay [5] and in [6] was inactive. Also, the call in assay [7], in [8] and in assay [9] was inactive.
As to `O=C1C(c2[nH]c3ccc(S(=O)(=O)O)cc3c2O)=Nc2ccc(S(=O)(=O)O)cc21`, the result in assay [1], in [2], in assay [3], in assay [4], in assay [5] and in assay [6] was inactive. For the same compound, the outcome in assay [7], in assay [8] and in assay [9] was inactive.
Take `CC1=CC(=O)NS(=O)(=O)O1`: the result in assay [1], in assay [2], in assay [3], in assay [4], in assay [5] and in [6] was inactive. Also, the call in assay [7], in assay [8] and in assay [9] was inactive.
For the compound `Nc1cc([N+](=O)[O-])ccc1Cl`, the result in assay [1], in assay [2], in [3], in [4], in assay [5] and in [6] was inactive. Besides, the result in [7], in assay [8] and in [9] was inactive.
As to `CCCCCCCCCCCCSC`, the outcome in [1], in assay [2], in [3], in [4], in assay [5] and in assay [6] was inactive. For the same compound, the call in [7], in assay [8] and in [9] was inactive.
Regarding `NC(=O)NC1NC(=O)NC1=O` (configuration not stated), the outcome in assay [1], in assay [2], in assay [3], in [4], in assay [5] and in [6] was inactive. Besides, the outcome in assay [7], in assay [8] and in assay [9] was inactive.
Turning to `COCCCOc1ccnc(CS(=O)c2nc3ccccc3[nH]2)c1C` (configuration not stated), the outcome in assay [1], in assay [2], in [3], in [4], in assay [5] and in assay [6] was inactive. In addition, the result in [7], in assay [8] and in assay [9] was inactive.
